Relative cell viability data for 13 molecules are collected here from the supplement of paper PMC8371130.

Counter-ions that a name gives are not always drawn.

In one assay the test system is HL-1. Description: relative cell viability (CellTiter-Glo) vs DMSO control (% of DMSO control); higher = more viable cells. The note with it: oxygen condition: normoxia 72 h; 40 nM. In outline:
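One day after HL-1 mouse atrial cardiomyocytes were plated (1000 cells per well, 384-well plates) with compounds at 40, 200, 1000 or 5000 nM in 0.01% DMSO, they were transferred to a hypoxic workstation at 1% O2. After 48 h there, the cells were reoxygenated for 24 h in a normal incubator, and comparison cells stayed in normoxia throughout the same time. Cell viability was quantified with CellTiter-Glo luminescence and normalised to vehicle-treated control cells.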
In general terms: Cellular ATP, detected with luciferase, serves as a proxy for viable cell number.
Molecule `CCC(C)n1ncn(-c2ccc(N3CCN(c4ccc(OCC5COC(Cn6cncn6)(c6ccc(Cl)cc6Cl)O5)cc4)CC3)cc2)c1=O` (stereo not drawn) [Itraconazole] registered a relative cell viability of 103.

`NC(=O)c1ncn([C@@H]2O[C@H](CO)[C@@H](O)[C@H]2O)c1O` [Mizoribine] yielded a relative cell viability of 111.

For the molecule `COc1cc(OC)c(C(=O)CCCN2CCCC2)c(OC)c1` [Buflomedil HCl], the relative cell viability was determined as 108.

`COc1ccc2cc1Oc1ccc(cc1)C[C@H]1c3c(cc4c(c3Oc3cc5c(cc3OC)CCN(C)[C@@H]5C2)OCO4)CCN1C` [Cepharanthine]: the relative cell viability was 99.4.

The same assay, now with this note: oxygen condition: normoxia 72 h; 200 nM.
Molecule `CN(C)CCOC(C)(c1ccccc1)c1ccccn1` (stereo not drawn) [Doxylamine Succinate] yielded a relative cell viability of 112.

As to `CC(C[N+](C)(C)C)OC(N)=O` (stereo not drawn) [Bethanechol chloride], the relative cell viability came to 104.

Turning to `CC(C)NC[C@H](O)COc1ccc(CCOCC2CC2)cc1` [Levobetaxolol HCl], the relative cell viability stood at 106.

In turn, `CNC[C@H](O)c1cccc(O)c1` [Phenylephrine HCl] gave a relative cell viability of 108.

With `CC1(C)O[C@@H]2[C@@H](CO[C@@]3(COS(N)(=O)=O)OC(C)(C)O[C@@H]23)O1` [Topiramate], the relative cell viability turned out to be 107.

Take `O=C1c2cccc3c2[C@H](CCC3)CN1[C@@H]1CN2CCC1CC2` [Palonosetron HCl]: the relative cell viability worked out at 103.

Turning to `NS(=O)(=O)c1cc2c(cc1Cl)N=CNS2(=O)=O` [Chlorothiazide], the relative cell viability is 104.

As for `Nc1ncn([C@@H]2O[C@H](CO)[C@@H](O)[C@H]2O)c(=O)n1` [Azacitidine], the relative cell viability came to 103.

Molecule `O=C(O)Cc1cc(I)c(Oc2ccc(O)c(I)c2)c(I)c1` [Tiratricol] came in with a relative cell viability of 103.
